Among the data in PubChem BioAssay (EPA / NIEHS) are outcome and AC50 values, retold here.

What is called AC50 is the midpoint of the concentration-response curve, whichever way the signal moves.

Active and inactive are the calls of the source. How the source made its calls: active means hit-call score of the fitted dose curve at least 0.9, where 1 is the maximum; inactive means score below 0.9.

Conditions in all cases: mRNA level, 48 h; actives raise or lower the signal
Read-out in assay [1]: Pro-epidermal growth factor (Homo sapiens) (UniProt P01133)
The experiment in a line: LTEA_HepaRG_EGF: Life Technologies and Expression Analysis (LTEA) Assay for Epidermal growth factor (EGF) using HepaRG (AID 2283489). In outline:
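HepaRG cells (~100,000/well, 48 h pre-culture) exposed in duplicate for 48 h in serum-free induction medium to 8 half-log concentrations up to 100 uM in 0.5% DMSO. EGF mRNA by qRT-PCR, normalized to ACTB/GAPDH/POLR2A; bidirectional fit versus DMSO.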

Read-out in assay [2]: Ezrin (EZR), EZR (gene 7430)
Kind of assay: LTEA_HepaRG_EZR: Life Technologies and Expression Analysis (LTEA) Assay for Ezrin (EZR) using HepaRG (AID 2283491). The gist of the method:
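EZR transcript levels came from Fluidigm qRT-PCR and were normalized to three housekeeping genes after 48 h chemical exposure of HepaRG cells. Dosing used an 8-point half-log series with a 100 uM top concentration in 0.5% DMSO, tested in duplicate; both directions were fitted versus vehicle.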

Read-out in another assay: CYP3A5 (gene 1577)
The experiment in a line: LTEA_HepaRG_CYP3A5: Life Technologies and Expression Analysis (LTEA) Assay for CYP3A5 using HepaRG (AID 2283493). In outline:
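Human HepaRG hepatic cells receive 48 h chemical treatment at eight concentrations (half-log steps from 100 uM) in 0.5% DMSO. Expression of CYP3A5 is quantified by Fluidigm qRT-PCR and normalized to three reference genes.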

Read-out in assay [3]: Fatty Acid-Binding Protein 1 (FABP1), FABP1 (gene 2168)
The experiment in a line: LTEA_HepaRG_FABP1: Life Technologies and Expression Analysis (LTEA) Assay for Fatty Acid-Binding Protein 1 (FABP1) using HepaRG (AID 2283494). In outline:
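qRT-PCR readout of FABP1 transcript (normalized to three housekeeping genes) after 48 h chemical exposure of HepaRG cells; eight concentrations, half-log steps, max 100 uM, 0.5% DMSO vehicle; gain or loss fitted relative to DMSO baseline.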

Read-out in assay [4]: Cytochrome P450 4A22 (Homo sapiens) (UniProt Q5TCH4)
The experiment in a line: LTEA_HepaRG_CYP4A22: Life Technologies and Expression Analysis (LTEA) Assay for Cytochrome P450 4A22 (CYP4A22) using HepaRG (AID 2283495). In outline: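 Differentiated HepaRG cells in serum-free induction medium exposed 48 h in duplicate to eight half-log concentrations up to 100 uM in 0.5% DMSO. CYP4A22 mRNA quantified by TaqMan qRT-PCR, normalized to ACTB, GAPDH and POLR2A; bidirectional fit versus DMSO.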

Read-out in assay [5]: Cytochrome P450 7A1 (Homo sapiens) (UniProt P22680)
The experiment in a line: LTEA_HepaRG_CYP7A1: Life Technologies and Expression Analysis (LTEA) Assay for Cytochrome P450 7A1 (CYP7A1) using HepaRG (AID 2283496). In outline: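 HepaRG, 48 h exposure, 8-pt half-log series from 100 uM, 0.5% DMSO vehicle, duplicates. Readout: TaqMan qRT-PCR mRNA vs three housekeeping genes; bidirectional curve fit against DMSO baseline.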

Read-out in assay [6]: Glutathione S-Transferase (GSTA2), GSTA2 (gene 2939)
Kind of assay: LTEA_HepaRG_GSTA2: Life Technologies and Expression Analysis (LTEA) Assay for Glutathione S-Transferase (GSTA2) using HepaRG (AID 2283497). The gist of the method: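 qRT-PCR readout of GSTA2 transcript, normalized to three housekeeping genes, fitted bidirectionally against 0.5% DMSO baseline. Differentiated HepaRG cells received compound for 48 h at 8 concentrations (top 100 uM, half-log steps).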

Read-out in assay [7]: Glutamate-cysteine ligase catalytic (GCLC), GCLC (gene 2729)
The experiment in a line: LTEA_HepaRG_GCLC: Life Technologies and Expression Analysis (LTEA) Assay for Glutamate-cysteine ligase catalytic (GCLC) using HepaRG (AID 2283498). The gist of the method:
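HepaRG, 48 h exposure, 8-pt half-log series from 100 uM, 0.5% DMSO vehicle; TaqMan qRT-PCR for GCLC mRNA, housekeeping-normalized; bidirectional curve fit vs DMSO baseline.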

Read-out in assay [8]: growth arrest and DNA damage 45 (GADD45G), GADD45G (gene 10912)
The experiment in a line: LTEA_HepaRG_GADD45G: Life Technologies and Expression Analysis (LTEA) Assay for growth arrest and DNA damage 45 (GADD45G) using HepaRG (AID 2283499). The gist of the method: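 Differentiated human HepaRG cells, 48 h post-plating, exposed 48 h in serum-free induction medium to 8 half-log concentrations (top 100 uM, 0.5% DMSO) in duplicate. GADD45G mRNA measured by Fluidigm TaqMan qRT-PCR, normalized to ACTB, GAPDH, POLR2A; bidirectional fit versus DMSO.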

Read-out in assay [9]: Glutamate-cysteine ligase regulatory (GCLM), GCLM (gene 2730)
The experiment in a line: LTEA_HepaRG_GCLM: Life Technologies and Expression Analysis (LTEA) Assay for Glutamate-cysteine ligase regulatory (GCLM) using HepaRG (AID 2283500). The gist of the method: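 Endpoint is GCLM transcript level by qRT-PCR, normalized to three housekeeping genes, after 48 h chemical exposure of human HepaRG cells (0.5% DMSO vehicle, top 100 uM, half-log dilutions). Fitting was bidirectional relative to DMSO.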

Read-out in assay [10]: Glutathione S-transferase M3 (GSTM3), GSTM3 (gene 2947)
Kind of assay: LTEA_HepaRG_GSTM3: Life Technologies and Expression Analysis (LTEA) Assay for Glutathione S-transferase M3 (GSTM3) using HepaRG (AID 2283501). The gist of the method:
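Differentiated human HepaRG cells were exposed in duplicate for 48 h in serum-free induction medium, 8 points from 100 uM top in half-log steps, 0.5% DMSO. GSTM3 mRNA was measured by TaqMan qRT-PCR, normalized to ACTB, GAPDH and POLR2A; bidirectional fit versus DMSO.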

Read-out in assay [11]: Heat shock 70 kDa protein 1 (HSPA1A), gene 3303
Kind of assay: LTEA_HepaRG_HSPA1A: Life Technologies and Expression Analysis (LTEA) Assay for Heat shock 70 kDa protein 1 (HSPA1A) using HepaRG (AID 2283502). In outline: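 Cells were plated and cultured for 48 h, then switched to serum-free induction medium. Chemicals were added at eight half-log concentrations up to 100 uM for 48 h. RNA was then isolated and HSPA1A measured by qRT-PCR with bidirectional curve fitting against DMSO.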

Read-out in assay [12]: Hypoxia-inducible factor 1-alpha (Homo sapiens) (UniProt Q16665)
Kind of assay: LTEA_HepaRG_HIF1A: Life Technologies and Expression Analysis (LTEA) Assay for Hypoxia-inducible factor 1 (HIF1A) Trancription factor using HepaRG (AID 2283503). In outline: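 HIF1A transcript level read by qRT-PCR (ACTB, GAPDH, POLR2A normalization) after 48 h chemical exposure of HepaRG cultures. Eight half-log concentrations, top 100 uM, 0.5% DMSO vehicle, duplicates; bidirectional curve fit against DMSO baseline.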

Read-out in assay [13]: 3-Hydroxy-3-Methylglutaryl-CoA Synthase 2 (HMGCS2), HMGCS2 (gene 3158)
The experiment in a line: LTEA_HepaRG_HMGCS2: Life Technologies and Expression Analysis (LTEA) Assay for 3-Hydroxy-3-Methylglutaryl-CoA Synthase 2 (HMGCS2) using HepaRG (AID 2283504). In outline: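 Human HepaRG cells in serum-free induction medium were exposed in duplicate for 48 h to 8-point half-log series from 100 uM top in 0.5% DMSO. HMGCS2 mRNA measured by TaqMan qRT-PCR, normalised to ACTB, GAPDH, POLR2A; bidirectional fit versus DMSO.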

Read-out in assay [14]: Insulin Like Growth Factor 1 (IGF1), IGF1 (gene 3479)
Kind of assay: LTEA_HepaRG_IGF1: Life Technologies and Expression Analysis (LTEA) Assay for Insulin Like Growth Factor 1 (IGF1) using HepaRG (AID 2283506). In outline:
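Cells are thawed, plated and cultured 48 h, then exposed in duplicate to chemical (highest 100 uM, half-log steps, 0.5% DMSO) for another 48 h. Total RNA is analysed by Fluidigm qRT-PCR for IGF1 expression relative to vehicle.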

Read-out in assay [15]: Intercellular Adhesion Molecule 1 (ICAM1), ICAM1 (gene 3383)
The experiment in a line: LTEA_HepaRG_ICAM1: Life Technologies and Expression Analysis (LTEA) Assay for Intercellular Adhesion Molecule 1 (ICAM1) using HepaRG (AID 2283507). In outline:
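Differentiated human HepaRG cells in serum-free induction medium exposed 48 h in duplicate to 8 half-log concentrations (top 100 uM, 0.5% DMSO). ICAM1 mRNA quantified by TaqMan qRT-PCR, normalized to ACTB, GAPDH and POLR2A; bidirectional fitting versus DMSO.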

Read-out in assay [16]: Insulin-like growth factor-binding protein 1 (IGFBP1), IGFBP1 (gene 3484)
The experiment in a line: LTEA_HepaRG_IGFBP1: Life Technologies and Expression Analysis (LTEA) Assay for Insulin-like growth factor-binding protein 1 (IGFBP1) using HepaRG (AID 2283508). The gist of the method: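 HepaRG cells, plated 48 h then switched to serum-free induction medium, exposed in duplicate for 48 h to 8-point half-log series from 100 uM in 0.5% DMSO. mRNA measured by qRT-PCR, normalized to ACTB/GAPDH/POLR2A; bidirectional fit versus DMSO.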

Read-out in assay [17]: Cytochrome P450 3A7 (Homo sapiens) (UniProt P24462)
The experiment in a line: LTEA_HepaRG_CYP3A7: Life Technologies and Expression Analysis (LTEA) Assay for CYP3A7 using HepaRG (AID 2283492). The gist of the method: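 Differentiated HepaRG cells in serum-free induction medium exposed 48 h in duplicate to 8-point half-log series from 100 uM top in 0.5% DMSO. CYP3A7 mRNA by qRT-PCR, normalized to ACTB/GAPDH/POLR2A, bidirectional fit versus DMSO.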

Read-out in a further assay: HGF (gene 3082)
The experiment in a line: LTEA_HepaRG_HGF: Life Technologies and Expression Analysis (LTEA) Assay for Hepatocyte Growth Facto (HGF) using HepaRG (AID 2283505). In outline: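 Differentiated HepaRG cells in serum-free induction medium exposed 48 h in duplicate, 8 half-log concentrations from 100 uM in 0.5% DMSO. HGF mRNA by qRT-PCR, normalised to ACTB, GAPDH, POLR2A; bidirectional fitting.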

Read-out in assay [18]: Early growth response protein 1 (EGR1) transcription factor, EGR1 (gene 1958)
The experiment in a line: LTEA_HepaRG_EGR1: Life Technologies and Expression Analysis (LTEA) Assay for Early growth response protein 1 (EGR1) transcription factor using HepaRG (AID 2283490). The gist of the method:
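HepaRG, 48 h exposure, 8-pt half-log series from 100 uM, 0.5% DMSO vehicle; EGR1 transcript by TaqMan qRT-PCR (Fluidigm array), housekeeping-normalized; bidirectional fit relative to DMSO baseline.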

Cytochrome P450 3A7 (Homo sapiens), sequence (P24462 whole entry, looked up): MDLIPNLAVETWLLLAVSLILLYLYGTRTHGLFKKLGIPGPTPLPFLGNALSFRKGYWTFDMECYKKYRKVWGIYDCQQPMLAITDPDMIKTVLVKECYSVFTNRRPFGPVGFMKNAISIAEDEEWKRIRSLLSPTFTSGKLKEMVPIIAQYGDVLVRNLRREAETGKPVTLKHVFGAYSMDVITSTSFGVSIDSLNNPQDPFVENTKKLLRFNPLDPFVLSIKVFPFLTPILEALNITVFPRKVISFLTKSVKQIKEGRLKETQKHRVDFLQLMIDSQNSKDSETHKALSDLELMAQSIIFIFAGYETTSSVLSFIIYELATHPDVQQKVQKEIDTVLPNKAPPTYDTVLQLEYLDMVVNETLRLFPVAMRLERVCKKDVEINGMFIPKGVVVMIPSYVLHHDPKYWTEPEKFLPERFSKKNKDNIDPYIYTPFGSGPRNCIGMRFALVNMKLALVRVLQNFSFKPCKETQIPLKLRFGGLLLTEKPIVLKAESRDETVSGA
Hypoxia-inducible factor 1-alpha (Homo sapiens), sequence (Q16665 whole entry, looked up): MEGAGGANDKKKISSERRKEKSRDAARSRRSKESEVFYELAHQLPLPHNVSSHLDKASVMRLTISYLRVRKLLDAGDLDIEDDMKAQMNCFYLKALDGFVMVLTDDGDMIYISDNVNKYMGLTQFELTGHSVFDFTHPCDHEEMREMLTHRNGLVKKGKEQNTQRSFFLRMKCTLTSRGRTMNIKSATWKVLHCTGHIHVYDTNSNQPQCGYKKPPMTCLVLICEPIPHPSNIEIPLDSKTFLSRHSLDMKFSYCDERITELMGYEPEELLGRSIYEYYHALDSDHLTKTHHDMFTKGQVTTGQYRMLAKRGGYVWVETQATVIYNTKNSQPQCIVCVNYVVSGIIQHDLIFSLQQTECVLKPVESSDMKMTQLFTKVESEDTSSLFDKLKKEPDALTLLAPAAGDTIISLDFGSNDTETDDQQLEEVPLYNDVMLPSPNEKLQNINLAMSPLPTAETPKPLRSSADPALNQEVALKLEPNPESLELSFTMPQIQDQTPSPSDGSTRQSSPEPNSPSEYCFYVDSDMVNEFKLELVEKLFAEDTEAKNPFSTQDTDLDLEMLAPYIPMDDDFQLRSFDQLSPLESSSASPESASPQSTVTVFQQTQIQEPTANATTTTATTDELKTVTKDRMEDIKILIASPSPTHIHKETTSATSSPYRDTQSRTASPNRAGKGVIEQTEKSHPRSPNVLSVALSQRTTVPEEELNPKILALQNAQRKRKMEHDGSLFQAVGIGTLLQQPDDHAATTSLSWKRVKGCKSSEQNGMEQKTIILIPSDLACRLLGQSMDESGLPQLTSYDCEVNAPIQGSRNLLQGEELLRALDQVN

On to `Nc1ccccc1N`, for which the compound was called inactive in [1], in assay [2], in assay [9], in [10], in assay [12] and in [15]. Further, the AC50 in the assay with CYP3A5 (gene 1577) was 51.3 µM (active); in assay [3] it was 72.6 µM (active); in assay [4] it was 64.6 µM (active); in assay [5] it was 79.9 µM (active); in [6], 74.9 µM (active); in assay [7], 86.4 µM (active). The half-maximal activity concentration (AC50) in [8] was 67.7 µM (active); in assay [11], 50 µM (active); in assay [13], 74 µM (active); in [14], 66.8 µM (active); in [16], 13.4 µM (active).

As to `CCNc1cccc(C)c1`, the call (in assay [1]; in [2]; in assay [17]; with CYP3A5 (gene 1577); in assay [3]; in assay [4]) was inactive. Further, the compound was classed as inactive in assay [5], in assay [6], in assay [7], in assay [9], in [10] and in assay [11]. The outcome (in assay [12]; in assay [13]; with HGF (gene 3082); in assay [14]; in assay [15]; in assay [16]) was inactive.

Take `Cc1nc(C)nc(N2C[C@@H](C)N(c3ccnc([C@@H](C)O)n3)[C@@H](C)C2)n1`: the outcome (in [18]; in assay [2]; with CYP3A5 (gene 1577); in assay [3]; in [5]; in assay [7]) was inactive. Also, the compound was called inactive in assay [8], in [9], in [10], in assay [11], in [12] and in [13]. Besides, the result in [14], in [15] and in [16] was inactive. Also, the results for the half-maximal activity concentration (AC50) in assay [17], in assay [4] and in assay [6] were 13.8 µM (active), 0.682 µM (active) and 25 µM (active), respectively.

With `CC1=C(/C=C/C(C)=C/C=C/C(C)=C/CO)C(C)(C)CCC1`, the concentration at half-maximal activity (AC50) in [1] is 52.2 µM (active); in [3], 26.3 µM (active); in assay [4], 22.2 µM (active); in [5], 21.9 µM (active); in assay [6], 52.2 µM (active); in assay [14], 52.2 µM (active). The compound was classed as inactive (in assay [2]; in [17]; with CYP3A5 (gene 1577); in [7]; in assay [8]; in assay [9]). Moreover, the call in [10], in assay [12], in assay [13] and in assay [16] was inactive.
